PubChem BioAssay AID1159580 (chemical genetic matrix, 2015)
In all, about 5,500 compounds went through this assay and about 2,000 (36%) were called active. Roughly 18% stayed inconclusive and do not appear here. No stated cut-off is given here; in the data, active means normalized growth mostly below about 0.91 (no sharp cut-off); inconclusive means no clear call, values can overlap the other calls; inactive means mostly above about 0.92. This is one part of the list.

Test: chemical genetic growth profiling, strain panel (AID 1159580);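 further: tested at 20 µM; growth read once vehicle control cultures reached saturation at 30 °C; 1 = growth at the plate median or of vehicle wells; lower values mean less growth of the strain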
Conditions: growth OD
[1] = S. cerevisiae deletion strains, locus YAL013W, strain DEP1, active compounds read low
[2] = S. cerevisiae deletion strains, locus YBR229C, strain ROT2, active compounds read low
[3] = S. cerevisiae deletion strains, locus YDL101C, strain DUN1, active compounds read low
[4] = S. cerevisiae deletion strains, locus YDR150W, strain NUM1, active compounds read low
[5] = S. cerevisiae deletion strains, locus YEL061C, strain CIN8, active compounds read low
[6] = S. cerevisiae deletion strains, locus YGR078C, strain PAC10, active compounds read low
[7] = S. cerevisiae deletion strains, locus YHR030C, strain SLT2, active compounds read low
[8] = S. cerevisiae deletion strains, locus YHR087W, strain rtc3, active compounds read low
[9] = S. cerevisiae deletion strains, locus YJR043C, strain POL32, active compounds read low
[10] = S. cerevisiae deletion strains, locus YJR075W, strain HOC1, active compounds read low
[11] = S. cerevisiae deletion strains, locus YLR039C, strain RIC1, active compounds read low
[12] = S. cerevisiae deletion strains, locus YLR058C, strain SHM2 (second series), active compounds read low
[13] = S. cerevisiae deletion strains, locus YLR085C, strain ARP6, active compounds read low
[14] = S. cerevisiae deletion strains, locus YLR262C, strain YPT6, active compounds read low
[15] = S. cerevisiae deletion strains, locus YML094W, strain GIM5, active compounds read low
[16] = S. cerevisiae deletion strains, locus YMR219W, strain ESC1, active compounds read low
[17] = S. cerevisiae deletion strains, locus YMR263W, strain SAP30, active compounds read low
[18] = S. cerevisiae deletion strains, locus YNL153C, strain GIM3, active compounds read low
[19] = S. cerevisiae deletion strains, locus YNL298W, strain CLA4 (second series), active compounds read low
[20] = S. cerevisiae deletion strains, locus YNL322C, strain KRE1, active compounds read low
[21] = S. cerevisiae deletion strains, locus YNR030W, strain Alg12, active compounds read low
[22] = S. cerevisiae deletion strains, locus YPL055C, strain LGE1, active compounds read low
[23] = S. cerevisiae deletion strains, locus YPL241C, strain CIN2, active compounds read low
[24] = S. cerevisiae deletion strains, locus YPR135W, strain CTF4, active compounds read low

Measured: normalized growth

Cc1ccc(NC(=S)NNC(C)(C)C)cc1
inactive: [1] 0.991 | [2] 0.963 | S. cerevisiae deletion strains, locus YCL061C, strain MRC1, active compounds read low 0.972 | [3] 0.971 | [4] 0.898 | [6] 0.997 | [7] 0.721 | [8] 1.01 | [9] 0.99 | [10] 1.06 | [12] 1 | [16] 1.01 | [17] 1.03 | S. cerevisiae deletion strains, locus YNL128W, strain TEP1, active compounds read low 0.94 | [18] 0.955 | [20] 1.02 | [22] 0.894 | [23] 0.913
active: [5] 0.838 | [11] 0.654 | [13] 0.488 | [14] 0.795 | [15] 0.827 | [19] 0.675 | [21] 0.787 | S. cerevisiae deletion strains, locus YOL006C, strain TOP1, active compounds read low 0.193 | [24] 0.646

O=C(Oc1ccc(C(F)(F)F)cc1[N+](=O)[O-])c1c(F)cccc1F
active: [1] 0.185 | [2] 0.178 | [3] 0.316 | [4] 0.25 | [5] 0.235 | [6] 0.172 | S. cerevisiae deletion strains, locus YGR229C, strain SMI1, active compounds read low 0.927 | [7] 0.16 | [8] 0.133 | S. cerevisiae deletion strains, locus YJL187C, strain SWE1, active compounds read low 0.141 | [9] 0.424 | [10] 0.101 | S. cerevisiae deletion strains, locus YKL190W, strain CNB1, active compounds read low 0.218 | [11] 0.286 | [12] 0.15 | [13] 0.122 | [14] 0.316 | [15] 0.4 | [16] 0.14 | [17] 0.169 | S. cerevisiae deletion strains, locus YMR307W, strain GAS1, active compounds read low 0.213 | [18] 0.227 | [19] 0.23 | [20] 0.577 | [21] 0.559 | [22] 0.171 | [23] 0.685 | [24] 0.269 | S. cerevisiae strains, strain wild type, active compounds read low 0.515
